Tau FP inhib = qHTS for Inhibitors of Tau Fibril Formation, Fluorescence Polarization; Microtubule-associated protein tau (Homo sapiens), P10636; K18 P301L tau heparin fibrillization, Alexa594 FP, 6 h; Potency, µM (doses to about 57.7 µM), inactives show at the top dose activity, negative = inhibition, most hits filed as inhibitors; hit rate 0.39% among 280,000; AID 1468, 2008; further: potency means the concentration at half of the fitted maximal effect; nearly all actives have a fitted effect of over 55% in size
Target sequence (P10636 561-689 P618L limits assumed): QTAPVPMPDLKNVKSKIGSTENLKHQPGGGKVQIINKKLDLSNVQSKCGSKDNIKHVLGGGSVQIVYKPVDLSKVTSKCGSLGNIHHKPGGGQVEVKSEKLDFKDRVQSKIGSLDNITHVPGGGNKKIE
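Quantitative HTS format: compounds meet 15 uM recombinant K18 P301L tau and Alexa 594-tau tracer in 100 mM sodium acetate pH 7; 20 uM heparin triggers fibrillization at 37 C over 6 hr; FP gives the signal.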
Coupling enz = qHTS Assay for Inhibitors of Fructose-1,6-bisphosphate Aldolase from Giardia Lamblia: Coupling assay counterscreen; coupling enzyme system counterscreen, AmpLite Red fluorescence; activity change, negative = inhibition, % at 58.2 µM, hits read low; hit rate 0.67% among 290,000; AID 2472, 2010; in the data active means activity change below about -30%
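Coupling enzymes only (glyceraldehyde-3-phosphate) + compound, at 57.5 uM final, 10 min RT; add substrate/coupling/AmpLite Red mix, 20 min RT; fluorescence ex 525/em 598 nm. Actives flag coupling-system interference.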
G9a block = qHTS Assay for Inhibitors of Histone Lysine Methyltransferase G9a | Histone-lysine N-methyltransferase EHMT2 (Homo sapiens), Q96KQ7 | G9a H3K9 monomethylation, AlphaScreen, 2 h | Potency, µM (series often up to 102 µM), without a hit: at the highest dose activity, negative = inhibition, hits mostly inhibitors | hit rate 8.8% among 350,000; further: potency means the concentration at half of the fitted maximal effect; nearly all actives have a fitted effect of over 75% in size
Target sequence (Q96KQ7 913-1193 limits assumed): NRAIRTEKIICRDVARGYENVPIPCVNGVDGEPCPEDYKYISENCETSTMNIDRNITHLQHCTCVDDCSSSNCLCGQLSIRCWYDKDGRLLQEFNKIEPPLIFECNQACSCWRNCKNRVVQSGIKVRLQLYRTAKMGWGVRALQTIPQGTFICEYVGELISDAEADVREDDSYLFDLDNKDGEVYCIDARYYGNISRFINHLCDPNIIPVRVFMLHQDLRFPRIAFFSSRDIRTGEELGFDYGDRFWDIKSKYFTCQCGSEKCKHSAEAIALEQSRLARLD
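AlphaScreen detection with an anti-monomethyl H3K9 antibody quantified product after a 2 h room-temperature reaction containing 500 nM biotinylated H3K9 peptide, 20 µM SAM and 20 nM enzyme, which had been preincubated 15 min with compound.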
Tau fluor cs = Counterscreen qHTS for Inhibitors of Tau Fibril Formation, Fluorescence Polarization; hit rate 0.93% among 280,000; tau K18 P301L Alexa594 fluorescence, heparin fibrillization; Potency, µM (top dose mostly 57.7 µM), inactives show at the top dose activity change, negative = decrease; AID 1463, 2008; further: potency means the concentration at half of the fitted maximal effect; nearly all actives have a fitted effect of over 55% in size
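Human tau K18 P301L (15 uM unlabeled, 0.24 uM Alexa 594-labeled) in 100 mM sodium acetate pH 7 with 20 uM heparin, 6 hr at 37 C. ThT 30 uM added, 1 hr ambient; Alexa 594 FP and total fluorescence read at 555/632 nm.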
Sfp inh = qHTS Assay for Inhibitors of Bacillus subtilis Sfp phosphopantetheinyl transferase (PPTase); 4'-phosphopantetheinyl transferase ffp (Bacillus subtilis), Q9F4F7; Biochemical Sfp PPTase activity, qHTS; Potency, µM, for the others: largest response in the series, negative = inhibition, usual class: inhibitors; hit rate 3.5% among 310,000; AID 1490, 2009;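 further: the enzyme is Sfp with the accession as filed and its product quenches rhodamine fluorescence; potency means the concentration at half of the fitted maximal effect; 0% = enzyme reaction without inhibitor and -100% = no enzyme wells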
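Fluorescence-quenching assay with 15 nM Sfp, 5 uM rhodamine-CoA and 12.5 uM BHQ-2-labelled ybbR peptide in pH 7.6 Hepes/MgCl2 buffer. Enzyme was pre-incubated with compound for 15 min at room temperature. Rate was taken from the 30-min fluorescence change (525/598 nm).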
Tau fibril ThT = qHTS for Inhibitors of Tau Fibril Formation, Thioflavin T Binding; Microtubule-associated protein tau (Homo sapiens), P10636; recombinant tau K18 P301L, heparin-induced fibrillization, ThT fluorescence; hit rate 2.1% among 270,000; Potency, µM (top dose mostly 57.4 µM), inactives show at the highest dose activity, negative = inhibition, most hits filed as inhibitors; AID 1460, 2008; further: potency means the concentration at half of the fitted maximal effect; nearly all actives have a fitted effect of over 55% in size
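Using a mix of unlabeled (15 uM) and Alexa 594-labeled (0.24 uM) tau K18 P301L, heparin-triggered fibrillization over 6 hr at 37 C was scored by ThT fluorescence.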
* marks the source's active call; other numbers are inactive results; [ ] = dose if it differs, or a comment. Compounds with a hit are over-represented: about 11% of the library has one in this group of screens. Unless noted, the call rests on the fitted dose curve; in most records, active means well fitted curve in the direction sought with a large enough effect; inconclusive means small, poorly fitted or top-dose-only effect, or another doubt; inactive means no such curve, though single readings can be large; an effect the other way counts as inactive or inconclusive. Unless noted, on the % scale 0 is the no-effect control and ±100 the full control effect.

How did CCNc1ncc2nc(-c3cn(C)c4ccccc34)c(=O)n(Cc3cccc(OC)c3)c2n1 do in these assays?
Coupling enz: 0; G9a block: -36%[0.501 µM]; Sfp inh: 4%

Results for CCC(CC)C(=O)Nc1cccc(-c2nc3cccnc3s2)c1C ?
Tau FP inhib: -7%; G9a block: -28%[59 µM]; Tau fluor cs: -1%; Tau fibril ThT: -6%

Results for C[C@@H]1NC(=O)c2cc([N+](=O)[O-])cc(I)c2NCC[C@@H](C(N)=O)NC(=O)[C@H](CC(N)=O)NC1=O ?
Tau FP inhib: 1%; Coupling enz: -1; G9a block: 22µM*; Tau fluor cs: -3%; Sfp inh: -1%; Tau fibril ThT: -3%

How did Cc1ccsc1/C=N/N1CCN(C2c3ccccc3-c3ccccc32)CC1 do in these assays?
Tau FP inhib: 9%; Coupling enz: 0; G9a block: 33%[0.501 µM]; Tau fluor cs: -21%; Sfp inh: 7%; Tau fibril ThT: -11%

How did Cc1ccc(NC(=O)c2cc(C)nc3ccccc23)cc1 do in these assays?
Coupling enz: 0; G9a block: -5%; Sfp inh: 3%

Results for COc1cc(-c2nnc3sc(Cc4ccccc4)nn23)cc(OC)c1OC ?
Tau FP inhib: -7%; Coupling enz: 6; G9a block: 35µM*; Tau fluor cs: -11%; Sfp inh: -15%; Tau fibril ThT: inconclusive

How did CCOc1ccc(/C=C2/SC(=S)N(n3c(C)ccc3C)C2=O)cc1 do in these assays?
Tau FP inhib: -5%; Coupling enz: -1; G9a block: 10µM*; Tau fluor cs: -18%; Sfp inh: 1%; Tau fibril ThT: inconclusive

What do the screens show for `O=C(NCCc1ccc2c(c1)OCCO2)c1ccccc1F`?
Tau FP inhib: 11%; Coupling enz: 4; G9a block: 2%[59 µM]; Tau fluor cs: 9%; Sfp inh: 5%; Tau fibril ThT: 2%

What do the screens show for `COc1ccc(C2CC(=O)C3=C(C2)NC(C)=C(C#N)C3c2ccc(N(C)C)cc2)cc1` (centres undefined)?
Tau FP inhib: 9%; Coupling enz: -19; G9a block: 13µM*; Tau fluor cs: inconclusive; Sfp inh: 2%; Tau fibril ThT: -5%

What do the screens show for `CCN(CC)CCN1C(=O)C(O)=C(C(C)=O)C1c1ccc(OC)c(OC)c1` (centres undefined)?
Tau FP inhib: -10%; Coupling enz: -1; G9a block: inconclusive; Tau fluor cs: -14%; Sfp inh: -8%; Tau fibril ThT: -16%

What do the screens show for `Cc1cc2oc(=O)cc(CSc3nnc(C)n3N)c2cc1C(C)C`?
Tau FP inhib: 1%; Coupling enz: 1; G9a block: -40%; Tau fluor cs: -3%; Sfp inh: 8%; Tau fibril ThT: -3%

What do the screens show for `Cc1cc(OC(=O)c2cc(Cl)ccc2Cl)c([N+](=O)[O-])c(=O)[nH]1`?
Coupling enz: 1; G9a block: -5%; Sfp inh: 11%

Results for COc1ccccc1CN(C)C(=O)c1ccc2c(c1)NC(=O)CS2 ?
Tau FP inhib: 1%; Coupling enz: 1; G9a block: -3%[59 µM]; Tau fluor cs: -2%; Sfp inh: 12%; Tau fibril ThT: -6%

How did Cc1ccccc1-n1c(SCC(=O)NC2CCS(=O)(=O)C2)nc2ccccc2c1=O (centres undefined) do in these assays?
G9a block: 50µM*

What do the screens show for `CN1CCN(/N=C/c2nc(-c3ccccc3)n3ccccc23)CC1`?
Tau FP inhib: -8%; Coupling enz: -6; G9a block: 14µM*; Tau fluor cs: -20%; Sfp inh: -10%; Tau fibril ThT: inconclusive

Results for Fc1ccc(-c2ccc(CNCc3ccccn3)o2)cc1 ?
Coupling enz: 3; G9a block: 40µM*; Sfp inh: -2%

What do the screens show for `COc1ccccc1C(=O)NC1(C(F)(F)F)C(=O)Nc2c1c(=O)[nH]c(=O)n2-c1ccc(F)cc1` (centres undefined)?
Tau FP inhib: 3%; G9a block: -31%[59 µM]; Tau fluor cs: -16%; Tau fibril ThT: -11%

What do the screens show for `Cc1sc(NC(=O)c2ccco2)c(C(c2cccnc2)N2CCN(c3ccc(F)cc3)CC2)c1C` (centres undefined)?
Tau FP inhib: -3%; Coupling enz: -3; G9a block: inconclusive; Tau fluor cs: -19%; Sfp inh: 0%; Tau fibril ThT: inconclusive

What do the screens show for `CC(=O)c1ccc(NC(=S)Nc2cccc(S(=O)(=O)Nc3c(C)n(C)n(-c4ccccc4)c3=O)c2)cc1`?
Tau FP inhib: -1%; Coupling enz: 3; G9a block: inconclusive; Tau fluor cs: -16%; Sfp inh: 22µM*; Tau fibril ThT: -10%

What do the screens show for `Cc1ccc(NC(=O)C(C)Sc2nnc(C)n2C)cc1` (centres undefined)?
Coupling enz: 4; G9a block: -21%[0.501 µM]; Sfp inh: 71µM*

How did Nc1ccc(N=Nc2ccccc2)c(N)n1 do in these assays?
Tau FP inhib: inconclusive; Coupling enz: -3; G9a block: 11µM*; Tau fluor cs: inconclusive; Sfp inh: 9%; Tau fibril ThT: 13µM*

How did COc1ccc(-c2cn(-c3ccc(C)cc3)c(=O)n2CC(=O)Nc2ccc(OC)cc2OC)cc1 do in these assays?
Tau FP inhib: 13%; Coupling enz: -1; G9a block: 35µM*; Tau fluor cs: -25%; Sfp inh: inconclusive; Tau fibril ThT: inconclusive

How did COc1ccc2c(c1)CC/C2=N\NC(=O)c1ccccc1 do in these assays?
Tau FP inhib: 8%; Coupling enz: 2; G9a block: 12%[59 µM]; Tau fluor cs: -2%; Sfp inh: -10%; Tau fibril ThT: inconclusive

How did COc1ccc2nc(N3CCCC3)[nH]c2c1 do in these assays?
Tau FP inhib: 0%; Coupling enz: 1; G9a block: 5.6µM*; Tau fluor cs: 4%; Sfp inh: 2%; Tau fibril ThT: 8%

Results for Cc1nc2sc(C(c3ccco3)N3CCC(Cc4ccccc4)CC3)c(O)n2n1 (centres undefined) ?
Tau FP inhib: 5%; Coupling enz: 3; G9a block: inconclusive; Tau fluor cs: -3%; Sfp inh: 35µM*; Tau fibril ThT: inconclusive

Bioassay records deposited in PubChem by National Center for Advancing Translational Sciences (NCATS).
